# Mtb UGM inh = Mtb UDP-galactopyranose mutase inhibition. purified UGM, fluorescence polarization probe displacement. inhibition, % at 10 µM. P9WIQ1. actives 0.06% (n = 320,000); in the data active means inhibition above about 10%, passing the limit was not always enough
# Mtb FBA inh = Mtb fructose-bisphosphate aldolase inhibition. P9WQA3. purified M. tuberculosis FBA, fluorescence read-out. inhibition, % at 1 µM. actives 2.3% (n = 360,000); in the data active means inhibition above about 27%;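 further: 0% = vehicle and 100% = reference inhibitor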
# Target sequence (P9WQA3 whole entry, looked up): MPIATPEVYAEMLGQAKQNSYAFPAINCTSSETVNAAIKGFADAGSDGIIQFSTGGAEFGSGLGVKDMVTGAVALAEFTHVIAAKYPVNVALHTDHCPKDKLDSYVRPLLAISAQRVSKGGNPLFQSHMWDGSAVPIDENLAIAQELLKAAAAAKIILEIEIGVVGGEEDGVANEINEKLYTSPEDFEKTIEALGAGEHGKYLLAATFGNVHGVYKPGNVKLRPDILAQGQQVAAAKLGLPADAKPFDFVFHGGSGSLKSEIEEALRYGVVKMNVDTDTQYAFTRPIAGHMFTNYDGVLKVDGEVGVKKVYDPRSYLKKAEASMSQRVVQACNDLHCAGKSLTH
# GDH-TPI counter = GDH-TPI coupled enzyme inhibition counter-screen; inhibition, % at 4.8 µM; GDH-TPI coupled enzyme counterscreen, NADH absorbance; actives 1.2% (n = 360,000); AID 588335; in the data active means inhibition above about 30%;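 further: 0% = DMSO wells and 100% = wells lacking the enzyme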
# FadD28 FP inh = blocks FadD28 binding to the bisubstrate probe; fluorescence polarization; inhibition, % at 12.5 µM; actives 0.22% (n = 360,000); in the data active means inhibition above about 8.5%, passing the limit was not always enough
# Mtb hypoxia inh = inhibitors of hypoxia-regulated fluorescent reporter in Mycobacterium tuberculosis; fluorescence inhibition, % (no concentration beside the values); M. tuberculosis hypoxia-regulated fluorescent reporter, fluorescence; actives 0.1% (n = 300,000); AID 1159583; in the data active means fluorescence inhibition mostly above about 23%, no sharp cut-off; inactive means mostly below about 17%
# Rv3671c protease = inhibitors of M. tuberculosis serine protease Rv3671c; P9WHR9; inhibition, % at 5.96 µM; actives 0.048% (n = 320,000); in the data active means inhibition above about 38%;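 further: extracellular domain of Rv3671c used as enzyme; 0% = enzyme with DMSO and 100% = no enzyme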
# The depositor's hits bear a star; nt = not tested or not shown; + = active, no number. A selection: hits, their analogues and other compounds. The true share with any hit is near 3.5%.
SMILES,Mtb UGM inh,Mtb FBA inh,GDH-TPI counter,FadD28 FP inh,Mtb hypoxia inh,Rv3671c protease
Cc1nc2ccccc2c(=O)n1N=Cc1ccccc1,nt,nt,nt,nt,5.9,nt
O=S(=O)(Nc1nc2ccccc2nc1N1CCc2ccccc2C1)c1ccc(Br)cc1,-1.4,126.1*,17.7,1.1,-6.5,-9.2
CC(C)CCOC(=O)C1C2C=C[C@]3(CN(Cc4cccs4)C(=O)C13)O2 (some centres not stated),nt,nt,nt,nt,5.0,nt
COc1ccc(N2CCN(C(=O)c3ccc4[nH]c(C)c(C)c4c3)CC2)cc1,0.4,0.6,-0.5,-2.2,6.9,7.2
CC(C)(C)C(=O)Oc1ccc2cc(-c3ccc4ccccc4n3)c(=O)oc2c1,0.3,8.2,-1.4,-1.0,1.8,6.2
O=C(N/N=C/c1cccnc1)c1cc2ccccc2o1,-1.1,4.8,31.1*,-4.5,nt,-6.1
Cn1c(=O)c(Cc2ccccc2)c(O)c2ccccc21,-0.2,26.1,8.8,0.5,8.3,3.6
CCOC(=O)C(=CNc1ccc(N2CCOCC2)cc1)C(=O)OCC,-0.1,-2.9,63.3*,-1.9,-3.0,9.0
COc1c(F)cccc1C1=CC(=O)CC(c2ccc3c(c2)OCO3)C1 (configuration not stated),nt,nt,nt,nt,22.6,nt
CN1CCN(c2oc(/C=C/c3ccccc3)nc2C#N)CC1,3.0,7.2,-8.6,-0.2,-11.8,-1.6
CCC1=NN2C(=N)/C(=C\c3cccn3-c3ccc(OC)cc3)C(=O)N=C2S1,13.8*,-1.8,9.3,-1.4,nt,-10.7
COc1ccc(OC)c2c1sc(=NC(=O)c1ccco1)n2C,-4.7,-0.2,33.6*,-1.8,6.6,-16.1
CCc1cc(=O)oc2cc(C)cc(OCC(=O)NCCCN3CCOCC3)c12,-0.8,115.7*,20.7,-1.5,3.7,0.7
CC1=C(C#N)C(C=NOCc2ccc(F)cc2Cl)CC(=O)N1 (configuration not stated),nt,nt,nt,nt,4.1,nt
Cc1c(CCO)c(=O)n2c([nH]c3ccccc32)c1C#N,-3.7,+,15.6,1.3,-3.3,-11.9
COc1ccc(OCC(=O)NN=Cc2ccncc2)cc1,nt,nt,nt,nt,-4.4,nt
Cc1cccc(-c2cc3nc(C)cc(NCCCN(C)C)n3n2)c1,-3.5,17.8,4.6,1.3,2.8,2.0
Cc1ccc(NC(=O)/C(=C\c2ccc3c(c2)OCO3)NC(=O)c2ccco2)cc1,-0.9,-0.4,39.5*,2.1,3.4,-0.1
Cc1ccc(NC(=O)Nc2ccno2)cc1,4.2,2.5,8.1,-0.8,89.3*,7.0
CC(C)c1ccc2[nH]c3c(c2c1)C1CCN2C(=O)CCCC(C3)C12 (configuration not stated),nt,nt,nt,nt,-0.9,nt
Cc1cc(C(=O)Nc2nnc(-c3ccccc3)s2)no1,3.6,-3.3,32.3*,-1.9,20.6,-9.2
CC(=O)c1ccc(N2CCN(C(=O)c3ccc4[nH]c(C)c(C)c4c3)CC2)cc1,-2.1,4.8,35.4*,-1.0,-2.7,3.6
CCOc1cc(C=NNc2nc(Nc3ccccc3)nc(N3CCOCC3)n2)ccc1OC(=O)c1ccco1,nt,nt,nt,nt,1.7,nt
c1ccc2c(Nc3nnc(-c4ccncc4)s3)cccc2c1,3.5,0.3,37.5*,-0.8,-0.5,-2.0
OCCC1CC(O)C(O)[C@@]2(Cc3ccccc3CO2)O1 (some centres not stated),nt,nt,nt,nt,19.1,nt
SMILES,Mtb UGM inh,Mtb FBA inh,GDH-TPI counter,FadD28 FP inh,Mtb hypoxia inh,Rv3671c protease
O=C(COc1ccc2c3c(c(=O)oc2c1)CCC3)N1CCN(c2ccc(F)cc2)CC1,-1.9,7.8,26.1,1.8,-1.6,-3.9
O=C(c1cnc2sccn2c1=O)N(Cc1ccccc1)c1ccccn1,3.3,-0.3,33.0*,1.5,6.0,-2.7
O=C1CCC/C(=N/NC(=O)c2sc3ccccc3c2Cl)C1,0.2,1.0,54.7*,0.5,nt,-7.4
C=CCNC(=O)C1CCN(c2cc(C)nc(-c3ccccc3)n2)CC1,-0.6,-2.3,1.6,-3.6,4.6,2.4
O=C(COc1ccc2c3c(c(=O)oc2c1)CCCC3)N1CCN(c2ccc(F)cc2)CC1,0.9,3.8,5.6,-0.9,7.9,2.5
C=CCNc1oc(-c2cccc3ccccc23)nc1C#N,-1.4,+,7.9,1.3,18.5,-2.4
CCC(=O)Nc1nnc(S(=O)(=O)N(C)Cc2ccco2)s1,-0.3,-0.8,6.3,0.6,4.6,3.2
O=C(CNc1ccc(F)cc1)NN=Cc1c(O)ccc2ccccc12,nt,nt,nt,nt,-1.8,nt
COC1=C/C(=C/c2c(N)n3c(nc2=O)sc2cc(S(C)(=O)=O)ccc23)C=CC1=O,0.0,-4.6,51.9*,1.7,nt,-15.1
O=C(Nc1cccc(-c2cn3cccnc3n2)c1)c1cccs1,0.5,170.2*,12.4,-0.6,-1.6,2.1
O=C1C=C(c2ccc(Cl)nc2)CC(c2ccc3c(c2)OCO3)C1 (configuration not stated),nt,nt,nt,nt,7.3,nt
O=C(CSc1ccccc1)NN=Cc1ccccc1O,nt,nt,nt,nt,-5.5,nt
CC=CC=CC(=O)Nc1cccc(C2=NOC3(C2)CC(C(N)=O)N(C(=O)c2cc([N+](=O)[O-])cc([N+](=O)[O-])c2)C3)c1 (configuration not stated),nt,nt,nt,nt,57.4*,nt
CC(/C=N/NC(=O)c1ccncc1)=C\c1ccccc1,-0.8,-2.3,44.6*,-1.8,nt,-0.5
NS(=O)(=O)c1ccc(N2N=C(c3ccc(Br)cc3)CC2c2ccc(F)cc2)cc1 (configuration not stated),1.0,+,27.5,1.6,-0.8,9.7
Cc1ccc2cc(CN(Cc3ccco3)S(=O)(=O)c3c(C)ccc4nsnc34)c(=O)[nH]c2c1,1.6,0.6,32.3*,-2.8,2.6,-1.0
Cc1cc(NCCCO)n2c(nc3ccccc32)c1C#N,4.1,181.3*,10.1,-1.7,6.3,9.1
COc1ccc(-c2cc(C(=O)NN=Cc3cccnc3)c3ccccc3n2)c(OC)c1,nt,nt,nt,nt,9.2,nt
CCN(C(=O)CON=Cc1ccc(OC)cc1OC)c1c(N)n(Cc2ccccc2)c(=O)[nH]c1=O,nt,nt,nt,nt,7.0,nt
CNC(=O)CON=Cc1ccc(N(C)C)cc1,nt,nt,nt,nt,12.6,nt
COc1ccc(-c2cc3nc(-c4ccccc4)cc(N4CCN(C(=O)c5ccccc5)CC4)n3n2)cc1,nt,2.9,9.0,-3.3,nt,nt
Cc1cc(NCCOCCO)n2c(nc3ccccc32)c1C#N,0.9,+,10.8,-2.1,-5.5,-8.9
COc1ccc(-c2nc(C#N)c(N3CCN(c4cccc(Cl)c4)CC3)o2)cc1OC,-0.5,-0.2,8.7,-5.0,0.9,-2.6
Cc1nnc(N/N=C/c2ccc(O)c([N+](=O)[O-])c2)[nH]c1=O,0.5,-2.9,47.4*,-1.6,nt,-7.5
OCCN(CCO)c1cc2c3ccccc3ccc2c2ccccc12,nt,130.8*,1.8,-3.7,3.4,nt
COc1ccc(/C(=C\Nc2ccc(C)c(C)c2)C(C)=O)cc1OC,-0.3,1.6,14.4,-0.8,8.3,-1.5
Cc1ccc(-c2nc3ccc(Cl)cn3c2Cc2cccc(F)c2)cc1,nt,6.2,nt,-10.1,nt,nt
COc1ccc(C2CC(c3ccccc3)=NN2c2ccc(S(N)(=O)=O)cc2)cc1OC (configuration not stated),-1.5,+,18.2,1.5,6.1,5.8
CC(C)OC(=O)/C(=C\C=C\c1ccccc1)NC(=O)c1ccccc1,0.7,-0.9,45.6*,1.2,nt,5.2

# Assay outcomes deposited in PubChem by several laboratories.
